esBAF inh: Bmi1 luciferase reporter increase in mESCs, primary screen, esBAF inhibitor project, mouse ES cells, Bmi1 luciferase knock-in, single point | 24 h; 100% = twice the neutral-well signal | reporter increase, % at 12.5 µM | 350,000 compounds, 2% hits | AID 602393, 2012; in the data active means activation above about 40%;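 further: a rise in the Bmi1 reporter signal indicates esBAF inhibition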
EBV LMP1 NFkB: EBV LMP1-driven NF-kappaB luciferase reporter inhibitors, primary screen, cell-based, luminescence, single point; LMP1-induced NF-kappaB luciferase reporter cells; inhibition, % at 12.5 µM; 350,000 compounds, 0.69% hits; AID 504558, 2011; in the data active means inhibition above about 41%
MITF TRPM1 HTS: activators of MITF-driven TRPM1 promoter reporter, primary screen, cell-based, SK-MEL-5, luciferase, single point; SK-MEL-5 TRPM1-promoter luciferase, 24 h; % of positive control, neutral wells = 0; activation, % at 12.5 µM; 300,000 compounds, 0.75% hits;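 active means mean activation of at least 80% with every replicate also reaching 80%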
C2C12 statin: suppressors of statin myotoxicity in C2C12 myotubes, primary screen, cell-based, single point, plate reader. C2C12 myotubes + simvastatin, ATP luminescence, 48 h; scaled: DMSO 0, geranylgeraniol control 100. rescue of ATP level, % at 7.49 µM. 330,000 compounds, 0.78% hits. AID 602340, 2012;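 active means mean ATP rescue above about 67%, or every replicate alone reaching that limit, limit read from the data, passing the limit was not always enough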;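 further: myotubes were challenged with 10 µM simvastatin during compound exposure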
Wnt act: Wnt/beta-catenin pathway activators, primary screen, cell-based, plate reader, single point. Wnt/beta-catenin reporter cell assay, activator. activation, % at 9.35 µM. 300,000 compounds, 1.2% hits. AID 743398, 2014; in the data active means activation above about 30%, passing the limit was not always enough
TRPM1 prom inh: inhibitors of MITF-dependent TRPM1 promoter reporter, primary screen, cell-based, SK-MEL-5, single point, luciferase; SK-MEL-5 TRPM1 promoter luciferase, 24 h; inhibition, % at 12.5 µM; 330,000 compounds, 0.83% hits; AID 488899, 2010;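 active means mean inhibition across replicates of 60% or more, whatever share of single replicates reaches that level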
A number is an active result. Shown are actives, neighbours in structure and some others; about 4% of the full set was active somewhere.

O=C(c1ccccc1)N1CCN(C(=O)c2ccccc2Br)CC1 was read as esBAF inh inactive, EBV LMP1 NFkB inactive, C2C12 statin inactive, Wnt act inactive and TRPM1 prom inh inactive.
CNC(=O)C[C@@H]1CC[C@H]2[C@@H](COc3ccc(NC(=O)Nc4ccccc4OC)cc3C(=O)N2C)O1 was read as esBAF inh inactive and C2C12 statin inactive.
CCC1(c2ccc(F)cc2)NC(=O)N(CC(=O)NC2CC2)C1=O (stereo not given) was read as EBV LMP1 NFkB inactive, MITF TRPM1 HTS inactive, C2C12 statin inactive, Wnt act 30.9 and TRPM1 prom inh inactive.
CC1=C(C(=O)OCc2ccc3c(c2)OCO3)C(c2ccc(F)cc2)NC(=O)N1 (stereo not given) was read as esBAF inh inactive, EBV LMP1 NFkB 79, MITF TRPM1 HTS inactive, C2C12 statin inactive, Wnt act inactive and TRPM1 prom inh inactive.
Screening CCc1cccc(NC(=O)CSc2nc(C)cs2)c1 returned esBAF inh 82, EBV LMP1 NFkB inactive, C2C12 statin inactive and Wnt act inactive.
`C[C@H]1CN([C@@H](C)CO)C(=O)c2cccc(NC(=O)Nc3ccc4c(c3)OCO4)c2O[C@@H]1CN(C)Cc1ccc(-c2ccccc2)cc1` gave esBAF inh inactive.
Cc1c(CN2CCN(CC(C)(C)C)C(CCO)C2)[nH]c2ccccc12 (stereo not given) was read as esBAF inh inactive, EBV LMP1 NFkB inactive, MITF TRPM1 HTS inactive, C2C12 statin inactive, Wnt act inactive and TRPM1 prom inh inactive.
Screening COc1ccc(NC(=S)Nc2ccccn2)c(OC)c1 returned esBAF inh 69, EBV LMP1 NFkB inactive, C2C12 statin inactive, Wnt act 55 and TRPM1 prom inh inactive.
Screening COc1ccc(CSc2nc(C)cc(=O)[nH]2)cc1Br returned esBAF inh inactive, EBV LMP1 NFkB inactive, MITF TRPM1 HTS inactive, C2C12 statin inactive and TRPM1 prom inh inactive.
Cc1ccc(NC(=O)NNS(=O)(=O)c2ccc(Br)cc2)cc1 was read as esBAF inh inactive, EBV LMP1 NFkB 66.4, MITF TRPM1 HTS inactive, C2C12 statin inactive and TRPM1 prom inh inactive.
`C[N+](C)(C)CCC(=O)N1C/C(=C/c2ccccc2)C(=O)/C(=C\c2ccccc2)C1` gave EBV LMP1 NFkB inactive, MITF TRPM1 HTS inactive, Wnt act inactive and TRPM1 prom inh inactive.
CC(C)Oc1cccc(C(=O)Nc2ccc(Br)cc2F)c1 was read as EBV LMP1 NFkB inactive, MITF TRPM1 HTS 101, Wnt act inactive and TRPM1 prom inh inactive.
Screening CN(C)CC(=O)N[C@H]1C=C[C@H](CC(=O)NCCN2CCCCC2)O[C@@H]1CO returned esBAF inh inactive and C2C12 statin inactive.
For COc1ccc(-n2c(C)cc(/C=C3\C(=N)N4N=C(CC(=O)N5CCOCC5)SC4=NC3=O)c2C)c(OC)c1 the results were esBAF inh inactive, EBV LMP1 NFkB inactive, MITF TRPM1 HTS inactive, C2C12 statin inactive, Wnt act inactive and TRPM1 prom inh inactive.
CC(=O)c1ccc(NC(=O)NC2CCCCCCC2)cc1 was read as esBAF inh 68.2, EBV LMP1 NFkB inactive, MITF TRPM1 HTS inactive, C2C12 statin inactive, Wnt act inconclusive and TRPM1 prom inh inactive.
Screening CCC(O)C1CCN(C(=O)c2cc(COc3ccc4ncccc4c3)on2)CC1 (stereo not given) returned EBV LMP1 NFkB inactive, MITF TRPM1 HTS inactive, Wnt act inactive and TRPM1 prom inh inactive.
For Brc1cccc(-c2cnco2)c1 the results were esBAF inh inactive, EBV LMP1 NFkB 56, MITF TRPM1 HTS inactive, C2C12 statin inactive, Wnt act inactive and TRPM1 prom inh inactive.
`O=C1C=C(NCc2ccccc2)c2ccccc2C1=O` gave EBV LMP1 NFkB inactive, MITF TRPM1 HTS inactive, Wnt act inactive and TRPM1 prom inh 104.
COc1cccc(OCCCCSc2ncccn2)c1 was read as esBAF inh 54.6, EBV LMP1 NFkB inactive, MITF TRPM1 HTS inactive, C2C12 statin inactive and TRPM1 prom inh inactive.
Screening COc1ccc(C(C(=O)NC2CCCCC2)N(C(=O)CCl)c2cccc(Cl)c2)cc1 (stereo not given) returned EBV LMP1 NFkB inactive, MITF TRPM1 HTS inactive, Wnt act inactive and TRPM1 prom inh 88.0.
N#CCCN(C(=O)CSc1ccc2c(c1)OCCO2)c1ccccc1 was read as esBAF inh inactive, EBV LMP1 NFkB inactive, C2C12 statin inactive, Wnt act inactive and TRPM1 prom inh inactive.
For Cc1nnc(NC(=O)c2c(F)cccc2F)s1 the results were esBAF inh inactive, EBV LMP1 NFkB 53, MITF TRPM1 HTS inactive, C2C12 statin inactive, Wnt act inactive and TRPM1 prom inh inactive.
Screening CCCc1cc(C(=O)Nc2ccc(CC)cc2)no1 returned esBAF inh 77, EBV LMP1 NFkB inactive, MITF TRPM1 HTS 159, C2C12 statin inactive, Wnt act 39 and TRPM1 prom inh inactive.
C[C@H]1CN([C@@H](C)CO)C(=O)c2cc(NC(=O)Nc3cccc4ccccc34)ccc2O[C@H]1CN(C)CC1CCCCC1 was read as esBAF inh inactive and C2C12 statin inactive.
For CCCn1cnc2c(SCc3ccccn3)nc(N)nc21 the results were esBAF inh inactive, EBV LMP1 NFkB inactive, MITF TRPM1 HTS inactive, C2C12 statin inactive, Wnt act inactive and TRPM1 prom inh inactive.
`COc1cc(-c2cc3nc(NCc4ccco4)ccn3n2)cc(OC)c1OC` gave esBAF inh inactive, C2C12 statin inactive and Wnt act inactive.
CN(C)c1ccc(-n2cccc2/C=C/[N+](=O)[O-])cc1 was read as esBAF inh inactive, EBV LMP1 NFkB inactive, MITF TRPM1 HTS inactive, C2C12 statin inactive, Wnt act inactive and TRPM1 prom inh 66.
Screening CCOC(=O)N1C/C(=C\c2ccccc2)C(=O)/C(=C/c2ccccc2)C1 returned esBAF inh inactive, EBV LMP1 NFkB inactive, MITF TRPM1 HTS inactive, C2C12 statin inactive, Wnt act inactive and TRPM1 prom inh 104.
`C/C(=N\NC(=O)c1ccc2ccccc2c1)c1cccs1` gave esBAF inh inactive, EBV LMP1 NFkB inactive, MITF TRPM1 HTS inactive, C2C12 statin inactive, Wnt act 41 and TRPM1 prom inh inactive.
`O=C(Nc1ccc(Oc2ccccc2)cc1)c1csc([C@@H]2O[C@H](CO)[C@@H](O)[C@H]2O)n1` gave esBAF inh inactive, C2C12 statin inactive and Wnt act inactive.
O=C(NCC1CC1)[C@@H]1[C@@H](CO)[C@@H]2Cn3c(ccc(C4=CCCCC4)c3=O)[C@H]1N2 was read as esBAF inh inactive and C2C12 statin inactive.
